A structure can be active in one record and inactive in another. Activity calls are given as the source filed them. Rule for the calls: active = hit-call score of the fitted dose curve at least 0.9, where 1 is the maximum; inactive = score below 0.9.

Consider 9 molecules from PubChem BioAssay (EPA / NIEHS).

A short description of this test: CCTE_Shafer_MEA_dev_per_network_spike_spike_percent: CCTE's Neural Network Formation Assay for Percent of Spikes in a Network Spike, Shafer Lab (AID 2284054). The method, then:
CCTE_Shafer_MEA_dev assay is conducted using Axion Biosystems 48 well microelectrode array (MEA) plates and Maestro recording system. Each well of the MEA plate contains a grid of 16 microelectrodes embedded in the culture surface. Electrically active cells, such as neurons, can be cultured over the electrodes, and electrical activity in these cells can be recorded extracellularly. The spontaneous firing of neurons is captured from each electrode on a microsecond timescale providing both temporally and spatially precise data. […] The CCTE_Shafer_MEA_dev assay uses primary cultures of rat cortical neurons. Recordings are made on days post-plating 5, 7, 9 and 12. As these cultures mature over time, neural networks develop functional activity and form cohesive networks in which electrical activity can be highly coordinated. CCTE_Shafer_MEA_dev_per_network_spike_spike_percent is 1 of 19 assay components of the CCTE_Shafer_MEA_dev assay. It measures the percent of spikes (action potential firings) in a network spike (temporally-clustered group of spikes across multiple electrodes) as the number of spikes that occur within a 0.05 s time window at the peak of a network spike divided by the total number of spikes during a recording in a microelectrode array (MEA) using Axion Biosystems Maestro 768 channel amplifier with the AxIS adaptive spike detector. To collapse across multiple recordings made on days post-plating 5, 7, 9 and 12, the trapezoidal area-under-the-curve of the component is calculated.Data from the assay component CCTE_Shafer_MEA_dev_per_network_spike_spike_percent was analyzed into 1 assay endpoint. This assay endpoint, CCTE_Shafer_MEA_dev_per_network_spike_spike_percent, was analyzed in the negative analysis fitting direction relative to DMSO as the negative control and baseline of activity. Using a type of functional reporter, gain or loss-of-signal activity can be used to understand electrical activity.
On the day prior to culture, each well was coated thoroughly with 150 uL of 0.05% polyethyleneimine (PEI, Sigma Cat P3143) in 50 mM HEPES (Sigma Cat H7523) at a pH of 8. The plate was incubated at 37C for one hour. PEI was rinsed out with 500 uL of sterile water three times. Plates were stored at 4C until the day of culture. This culture was plated at a seeding density of 1.5 x 10^5 cells/well on a 48-well MEA plate, prepared as described above. Cells were administered via a 25 uL media/laminin ([…]; Sigma Cat L2020-1MG) drop directly onto the microelectrode array, as adding the cells with the laminin results in better attachment than pre-coating with laminin. After 2 hours, an additional 475 uL of cortical media was added and the cells returned to the incubator. Exposure starts at day 0 of plating and is continued over twelve days of network development until the experiment is terminated. Cells are fed with fresh medium on DIV 5 and 9, following the recordings on those days. The entire volume of media in the well is exchanged and any vehicle or compound treatment is renewed. Complete details are found in OP-NHEERL/ISTD/SBB/TJS/2015-03-r0 (available on request, email shafer.tim@epa.gov). Measurement of the electrical activity is non-invasive, and recordings can be made from the same plate over multiple different days of the culture. In cortical neurons, this allows for the measurement of extracellular action potentials over the period during which networks form in the MEA plate.
With `CC=CC(F)(F)C(F)(F)C(F)(F)F`, the AC50 is 3.82 µM (active).
In the case of `Nc1ncn([C@@H]2O[C@H](CO)[C@@H](O)[C@H]2O)c(=O)n1`, the AC50 was 4.31 µM (active) and the result was inactive.
Take `FC(F)=C(F)OC(F)(F)C(F)(F)C(F)(F)F`: the outcome was inactive.
In the case of `CN(C)c1ccc(C(=N)c2ccc(N(C)C)cc2)cc1`, the AC50 is 1.63 µM (active).
`COC(F)(F)C(F)(C(F)(F)F)C(F)(F)F`: the call was inactive.
Still for that read-out and setting: the same measure for `c1ccc2c(c1)ccc1cc3c(ccc4ccccc43)cc12`: “inactive”.
Regarding `N[C@H]1C(O)O[C@H](CO)[C@H](O)[C@@H]1O` (stereo not given in full), the half-maximal activity concentration (AC50) was 27.4 µM (active).
With `CCOC(F)(F)C(F)(F)C(F)(F)C(F)(F)F`, the molecule was classed as inactive.
On the same count and under the same terms, the same measure for `CC1(C)S[C@@H]2[C@H](NC(=O)COc3ccccc3)C(=O)N2[C@H]1C(=O)O`: “inactive”.

The term AC50 denotes the concentration giving half of the maximal activity seen.
